# Laboratory results: PubChem BioAssay (EPA / NIEHS)
# Where “and” joins values, the source holds several entries; their conditions need not be identical. Equal entries are not always repeated. The source holds several records for some structures; these can differ, active in one and inactive in another. Calls of active or inactive are those of the source. The calls were made as follows, unless noted: active = hit-call score of the fitted dose curve at least 0.9, where 1 is the maximum; inactive = score below 0.9.
# Read-out: CD69, CD69 (gene 969)
# Assay: BSK_LPS_CD69: BioMAP Diversity Plus: LPS Assay for CD69 Biomarker Activity (AID 2284303)
# Settings: primary human HUVEC with PBMC
# Outline: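 Human umbilical vein endothelial cells co-cultured with PBMC under LPS stimulation, chemical exposure 24 h; cell-surface CD69 measured by ELISA and fitted in the positive direction versus DMSO.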
Compound,outcome,AC50
C=CC(F)(F)C(F)(F)C(F)(F)C(F)(F)C(F)(F)C(F)(F)C(F)(F)C(F)(F)F,inactive,
OCC(F)(F)C(F)(F)C(F)(F)F,inactive,
O=C(O)C(F)(F)C(F)(F)C(F)(F)F,inactive,
FC(F)(F)C(F)(F)C(F)(F)N(C(F)(F)C(F)(F)C(F)(F)F)C(F)(F)C(F)(F)C(F)(F)F,inactive,
O=P(O)(O)OCCC(F)(F)C(F)(F)C(F)(F)C(F)(F)C(F)(F)C(F)(F)F,inactive,
O=C(O)C(F)(OC(F)(F)C(F)(OC(F)(F)C(F)(OC(F)(F)C(F)(F)C(F)(F)F)C(F)(F)F)C(F)(F)F)C(F)(F)F (centres undefined),inactive,
FC(F)(F)C(F)(F)C(F)(F)CI,inactive,
O=C(O)C(F)(F)C(F)(F)C(F)(F)C(F)(F)C(F)(F)C(F)(F)C(F)(F)C(F)(F)C(F)(F)C(F)F,,37.8 µM (active) and 27.9 µM (active)
O=S(=O)(O)C(F)(F)C(F)(F)C(F)(F)C(F)(F)C(F)(F)C(F)(F)C(F)(F)F,inactive,
O=C(CC(=O)C(F)(F)C(F)(F)F)C(F)(F)F,inactive,
O=C(O)C(F)(F)C(F)(F)C(F)(F)C(F)(F)C(F)(F)C(F)(F)C(F)(F)C(F)(F)C(F)(F)C(F)(F)C(F)(F)C(F)(F)C(F)(F)F,inactive,
C=CC(=O)OCC(F)(F)C(F)(F)C(F)(F)C(F)(F)COC(=O)C=C,,8.63 µM (active) and 9.41 µM (active)
FC(F)(F)C(F)(F)C(F)(F)C(F)(F)C(F)(F)C(F)(F)CC1CO1 (centres undefined),inactive,
O=C(Cl)C(F)(F)C(F)(F)C(F)(F)C(F)(F)C(F)(F)C(F)(F)C(F)(F)C(F)(F)F,inactive,18.1 µM (active) and 22.1 µM (active)
NC(=O)C(F)(F)C(F)(F)C(F)(F)C(F)(F)F,inactive,
FC(F)(F)C(F)(F)C(F)(F)C(F)(F)C(F)(F)C(F)(F)CCS,inactive,

# Test system: IYD (gene 389434)
# Assay: CCTE_GLTED_hIYD: CCTE's human Iodotyrosine Deiodinase (xIYD) Inhibition Assay, Great Lakes Toxicology and Ecology Division (GLTED) Lab (AID 2284317; active = hit-call score of the fitted dose curve at least 0.9, where 1 is the maximum;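 also: cell-free human IYD enzyme made in baculovirus insect cells; iodide freed from monoiodotyrosine measured by cerium arsenite color change at 420 nm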)
# Settings: not given
# Outline: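 First, recombinant human IYD (baculovirus-insect cells), MIT and chemical incubated 3 h. Next, iodide isolated on Dowex. Finally, Sandell-Kolthoff rate read at 420 nm, with platewise normalization to MNT and solvent controls.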
Compound,AC50,outcome
O=C(O)C(F)(F)C(F)(F)C(F)(F)C(F)(F)C(F)(F)C(F)(F)C(F)(F)C(F)(F)Cl,74.4 µM (active),
CC(Cc1ccc(O)c(O)c1)C(C)Cc1ccc(O)c(O)c1 (centres undefined),,inactive
CCN(Cc1cccc(S(=O)(=O)O)c1)c1ccc(C(=C2C=CC(=[N+](CC)Cc3cccc(S(=O)(=O)O)c3)C=C2)c2ccc(O)cc2S(=O)(=O)[O-])cc1,66.1 µM (active),
O=C(O)C(F)(F)C(F)(F)C(F)(F)C(F)(F)C(F)(F)C(F)(F)C(F)(F)C(F)(F)C(F)(F)C(F)F,73.5 µM (active),
O=S(=O)(O)C(F)(F)C(F)(F)C(F)(F)C(F)(F)C(F)(F)C(F)(F)C(F)(F)F,100 µM (active),
O=C(Cl)C(F)(F)C(F)(F)C(F)(F)C(F)(F)C(F)(F)C(F)(F)C(F)(F)C(F)(F)F,139 µM (active),
CCCCC(CC)COP(=O)(O)OCC(CC)CCCC (centres undefined),100 µM (active),
